{
  "source": "PubChem BioAssay (NCI)",
  "note": "About 83,000 compounds went through this panel and 20% of them were active in at least one assay; those are over-represented in the sample as a whole.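 How to read the values: 0–100, growth inhibition (40 = 60% inhibited); 0, no net growth; -100 to 0, cell death (-40 = 40% of starting cells died; -100 = all dead).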 Calls of active or inactive are those of the source. The calls were made as follows: active = growth percent below 10; inactive = the rest.",
  "data": [
    {"system": "HL-60(TB) leukemia", "experiment": "NCI-60 one-dose screen, 48 h (100 = growth as untreated, 0 = no growth, -100 = all killed)", "conditions": "10 µM unless noted", "values": [
      {"compound": "CC1NC(=O)NC1CCCCCC(=O)O", "note": "(stereo not given)", "growth": "107% (inactive)"},
      {"compound": "Cn1c(-c2c(N)n(Cc3cccnc3)c3nc(C#N)c(C#N)nc23)nc2ccccc21", "growth": "50.3% (inactive)"},
      {"compound": "C=C(C)[C@@H]1CC[C@]2(C(=O)N[C@@H](Cc3ccccc3)C(=O)OC)CC[C@]3(C)[C@H](CC[C@@H]4[C@@]5(C)CCC(=O)C(C)(C)[C@@H]5CC[C@]43C)[C@@H]12", "growth": "56% (inactive)"},
      {"compound": "CC(C)N(CCOc1ccc(-c2nc3sccn3c2-c2ccnc(S(C)(=O)=O)n2)cc1)C(C)C", "growth": "85.8% (inactive)"},
      {"compound": "N#Cc1cnc2cc(OC[C@@H](O)CO)c(NC(=O)CC3CSSC3)cc2c1Nc1ccc(OCc2cccc(F)c2)c(Cl)c1", "growth": "-56.4% (active)"},
      {"compound": "CCOC(=O)C1=C(C)N2C(=NC3=C(CCCC/C3=C\\c3ccccc3)C2c2ccccc2)S1", "note": "(stereo not given)", "growth": "101% (inactive)"},
      {"compound": "Nc1nc(N)c(NC(=O)CNc2ccc(C(=O)O)cc2)c(N)n1", "growth": "107% (inactive)"},
      {"compound": "Nc1c(C(=O)Nc2cccc(Cl)c2)sc2nc3c(cc12)CCCC3", "growth": "78.8% (inactive)"},
      {"compound": "COc1ccccc1CNCCN1C(=O)c2ccc3c4c(ccc(c24)C1=O)C(=O)N(CCNCc1ccccc1OC)C3=O", "growth": "-71.8% (active)"},
      {"compound": "C=C1C(=O)O[C@H]2[C@H]1CC/C(COC(=O)c1cccc3ccccc13)=C\\CC[C@@]1(C)O[C@@H]21", "growth": "-47.2% (active)"},
      {"compound": "COc1ccc(Cn2cc(C(=O)N=Nc3c(O)[nH]c4c(Cl)cccc34)nn2)cc1", "growth": "97.4% (inactive)"},
      {"compound": "Cn1c2c(cc(S(=O)(=O)c3ccccc3)c1=O)CCc1c-2cnn1-c1ccc(Cl)cc1", "growth": "73.1% (inactive)"},
      {"compound": "O=C(CO[N+](=O)[O-])Nc1ccc(C(=O)/C=C/c2ccc3c(c2)OCO3)cc1", "growth": "73.7% (inactive)"},
      {"compound": "COc1ccc(Nc2ncccc2NC(=O)c2cn(Cc3cccc(Oc4ccccc4)c3)nn2)cc1", "growth": "95.9% (inactive)"},
      {"compound": "CCOC(=O)C1C(C(=O)OCC)C2C(=O)C3C(C(=O)OCC)C(C(=O)OCC)C3C(=O)C12", "note": "(stereo not given)", "growth": "96.7% (inactive)"},
      {"compound": "COc1cc(NC(=O)c2cc3ccccc3nc2Nc2ccc(F)cc2)cc(OC)c1OC", "growth": "47.2% (inactive)"},
      {"compound": "O=C(O)CCNS(=O)(=O)c1ccc(-c2ccccc2)cc1", "growth": "188% (inactive)"},
      {"compound": "COc1cnc2c(c1)C(=O)c1c-2n(CCCN2CCC(O)CC2)c(=O)c2cc(Cl)ccc12", "growth": "-35.9% (active)"},
      {"compound": "CCCCCCCCCCCCCCCCN(C(C)c1ccccc1)S(=O)(=O)c1ccc(OC)c(N)c1", "note": "(stereo not given)", "growth": "98.2% (inactive)"},
      {"compound": "O=[N+]([O-])c1ccccc1Nc1ccc2ccccc2c1", "growth": "93.5% (inactive)"},
      {"compound": "COc1cc(/C=C2\\CCCC3=C2NC(N)=NC3c2cc(OC)c(OC)c(OC)c2)cc(OC)c1OC", "note": "(stereo not given)", "growth": "-7.5% (active)"},
      {"compound": "Cc1ccc2c(-c3nnc(N)s3)cc(=O)oc2c1C", "growth": "100% (inactive)"},
      {"compound": "CCOC(=O)c1sc(NC(=O)COc2ccc(/C=C3\\CCc4cc(OC)ccc4C3=O)cc2)nc1C", "growth": "-57.4% (active)"},
      {"compound": "Cn1cc(-c2nc(-c3c[nH]c4ccccc34)cs2)c2cccnc21", "growth": "6.19% (active)"},
      {"compound": "CC1(C)C2CC=C(/C=N/NC(=O)C3CCC(=O)N3)C1C2", "note": "(stereo not given)", "growth": "101% (inactive)"},
      {"compound": "COc1ccc2c(CCCc3ccc(Cl)cc3Cl)c3[n+](cc2c1OC)CCc1cc2c(cc1-3)OCO2", "growth": "-41.4% (active)"},
      {"compound": "Nc1c2c(c(O)c3c1=C(CO)C=N3)=NCCS2=O", "note": "(stereo not given)", "growth": "-42.1% (active)"},
      {"compound": "Oc1ccccc1-c1nc2c3ccccc3c3ccccc3c2o1", "growth": "88% (inactive)"},
      {"compound": "Cc1ccc2nc3c(cc2c1)CSc1nnc(-c2ccc[nH]c2=S)n1N3", "growth": "102% (inactive)"},
      {"compound": "C=CCN1C(=O)/C(=C/C(=O)OC)S/C1=N\\NC(=O)c1cc2ccc1/C=C\\c1ccc(cc1)/C=C\\2", "growth": "91.8% (inactive)"},
      {"compound": "CCC(C)N(c1ccc(Cl)cc1)c1nc(-c2ccc(Br)cc2)cs1", "note": "(stereo not given)", "growth": "100% (inactive)"},
      {"compound": "CC(C)[C@H](NC(=O)Cn1cc(C(=O)O)nn1)C(=O)O", "growth": "123% (inactive)"},
      {"compound": "COc1ccc(/C=C2\\CN(C(=O)C(Cl)Cl)C/C(=C\\c3ccc(OC)c(OC)c3)C2=O)cc1OC", "growth": "-11.4% (active)"},
      {"compound": "COc1ccc(C(=O)NC(=O)Nc2ccc3c(c2)NC(=O)/C3=C\\c2[nH]c(C)c(CCC(=O)O)c2C)c(F)c1", "growth": "43.2% (inactive)"},
      {"compound": "O=[N+]([O-])c1cccc(N=NNc2cccc([N+](=O)[O-])c2)c1", "growth": "79.9% (inactive)"},
      {"compound": "CCCCCCCCCCCCOC(=O)/C=C\\C(=O)NC(N)=O", "growth": "52.3% (inactive)"},
      {"compound": "Cc1nc2ccccc2n1-c1ncnc2c1CC(C)c1ccccc1N2C", "note": "(stereo not given)", "growth": "83.8% (inactive)"},
      {"compound": "O=C(Nc1nc(-c2ccccc2Cl)cs1)c1cc(-c2ccc(Cl)cc2)nc2ccc(Cl)cc12", "growth": "-21.9% (active)"},
      {"compound": "CCCCCCCCn1ccc2cc(NC(=O)Cn3cc(CN4CCC(C)CC4)nn3)ccc21", "growth": "-22.4% (active)"},
      {"compound": "Oc1cc2ccccc2c(-c2c(O)c(O)cc3ccccc23)c1O", "growth": "19.8% (inactive)"}
    ]}
  ]
}
